Values without a mark were called inactive. Records with an inconclusive call do not appear. Calls of active or inactive are those of the source. Unless noted, the call rests on the fitted dose curve; in most records, active means well fitted curve in either direction with a large enough effect (not every such curve was filed as active); inconclusive means small, poorly fitted or top-dose-only effect, or another doubt; inactive means flat fitted curve, though single readings scatter.

Test [1] in a line: AP1 Signaling Pathway (AID 357).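 Further: ME-180 reporter cells stimulated with EGF at its EC50 level; on the % scale 0 is the no-effect control and ±100 the full control effect.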 The following applies: ME-180 AP-1-bla reporter, EGF-induced, beta-lactamase ratio, 5 h; at 7.69 µM (top of the series) unless noted. Put shortly:
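First, ME-180 AP-1-bla cells were cultured overnight at 37 °C in low-serum Opti-MEM. Next, titrated compounds with EC50 EGF were incubated 5 hours. Finally, CCF4 was added for 2.5 hours and the 460/530 nm ratio recorded.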

Test [2] has as its target Cytochrome P450 1A2 (Homo sapiens) (UniProt P05177). In words: p450-cyp1a2 (AID 410; calls by dose curve; further: potency means the concentration at half of the fitted maximal effect). The method in brief:
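Inhibition was calculated relative to 57 uM furafylline (full inhibition). The reaction used human CYP1A2 at 20nM with Luciferin-ME at its Km, 100uM, driven by an NADPH-regenerating system for 60 min at room temperature.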

The nature of test [3]: NFAT Signaling Pathway (AID 444).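 Further: carbachol stimulus at about its EC50 of 1 µM final; on the % scale 0 is the no-effect control and ±100 the full control effect.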 Particulars: Jurkat NFAT-bla M1, carbachol, beta-lactamase ratio, 5 h; at 7.69 µM (top of the series) unless noted. Put shortly:
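Jurkat cells with NFAT-driven β-lactamase reporter and co-expressed M1 receptor, stimulated with carbachol (final 1 uM, ~EC50), compound titration, 5 h at 37 °C. CCF4 loaded 1 h at RT; 460/530 nm ratio gave %activity and AC50.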

Test [4] in a line: Stat Signaling Pathway (AID 446).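 Further: ME-180 cervical cancer cells given 40 pM IL-6 alongside compound; SIE-controlled beta-lactamase reporter measured as 460/530 nm FRET emission ratio; on the % scale 0 is the no-effect control and ±100 the full control effect.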 Particulars: ME-180 SIE beta-lactamase reporter, IL-6 stimulated, 5 h; at 7.69 µM (top of the series) unless noted. Put shortly:
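Reporter line: ME-180 cervical carcinoma, SIE-beta-lactamase. Treatment: compound with 40 pM IL-6, 5 hrs, 37 C, in low-serum OPTI-MEM with 10 mM HEPES pH 7.3. Detection: 460/530 nm fluorescence.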

For test [5], the target named is Glucocorticoid receptor (Homo sapiens) (UniProt P04150). In words: GR-GFP Redistribution (AID 450;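 active means compounds whose dose series gives a full or clear partial fitted curve of increased nuclear translocation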; further: potency means the concentration at half of the fitted maximal effect). Particulars: U2OS GR-GFP nuclear translocation, laser cytometry, 2 h.
The target is the same in test [6]. In words: GR-EFC Redistribution (AID 451; calls by dose curve; further: potency means the concentration at half of the fitted maximal effect). The following applies: CHO-K1 GR-EFC translocation, beta-gal luminescence, 2 h. Put shortly:
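CHO-K1 cells expressing nuclear EA and GR-ED fragments of b-gal; compounds titrated up to 46 uM final, 2 h at 37 C. GR nuclear translocation read as complemented b-gal luminescence after 1 h RT detection.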

Test [7] addresses Guanine nucleotide-binding protein G(i) subunit alpha-1 (Homo sapiens) (UniProt P63096). In words: qHTS Assay for Inhibitors of RGS12 GoLoco Motif Activity (Green Fluorophore) (AID 879; active means well fitted curve in the direction sought with a large enough effect; an effect the other way counts as inactive or inconclusive;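 further: 0% = labeled peptide with Gαi1 and full inhibition = labeled peptide alone without protein; negative values mean loss of peptide binding seen as reduced polarization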). The method in brief:
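Fluorescence polarization assay: 50 nM Gαi1 with 10 nM FITC-labeled RGS12 GoLoco peptide in 10 mM Tris pH 7.5, 150 mM NaCl, 0.1 mM GDP, 0.05% NP40, 10 min at room temperature with compound.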
A general note: In qHTS, concentration-response curves come from the screen itself.

Test [8] deals with Cytochrome P450 3A4 (Homo sapiens) (UniProt P08684). In words: qHTS Assay for Activators of Cytochrome P450 3A4 (AID 885; active means well fitted curve in the direction sought with a large enough effect; an effect the other way counts as inactive or inconclusive; further: nearly all actives have a fitted effect of over 65% in size). The method in brief: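 Signal was normalized against complete inhibition by 57 uM ketoconazole. The reaction used 20nM CYP3A4 with 25uM Luciferin-PPXE, 10-min compound preincubation and a 60-min NADPH-supported step at RT.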
Test [9] has as its target Cytochrome P450 2D6 (Homo sapiens) (UniProt P10635). In words: qHTS Assay for Inhibitors and Substrates of Cytochrome P450 2D6 (AID 891; active means well fitted curve in the direction sought with a large enough effect; an effect the other way counts as inactive or inconclusive; further: nearly all actives have a fitted effect of over 60% in size; further: potency means the concentration at half of the fitted maximal effect). The method in brief: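 Human CYP2D6 (5 nM) with 30 uM Luciferin-ME EGE (at Km) in 100 mM KPO4, compound preincubated 10 min, then NADPH regeneration system for 60 min at room temperature. Luciferin read by luminescence; normalized to 1.43 uM quinidine.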

Test [10] in a line: qHTS Assay for Identification of Small Molecule Agonists for Thrombopoietin (TPO) Signaling Pathway (AID 917; active means well fitted curve in the direction sought with a large enough effect; an effect the other way counts as inactive or inconclusive; further: on the % scale 0 is the no-effect control and ±100 the full control effect). The method in brief:
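We measured Glycoprotein IIb promoter–luciferase output in IL-3-starved Ba/F3 murine cells expressing the human TPO receptor after 24 hrs at 37 C with compounds and 26 pM TPO.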

For test [11], the target named is Muscarinic acetylcholine receptor M1 (Rattus norvegicus) (UniProt P08482). In words: qHTS Assay for Antagonists of Acetylcholine Muscarinic M1 Receptor: Measurement of IP-One Response (AID 944; active means well fitted curve in the direction sought with a large enough effect; an effect the other way counts as inactive or inconclusive; further: nearly all actives have a fitted effect of over 75% in size). Put shortly:
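Steps: plate transfected CHO-M1 cells overnight; add test compound, 10 min; add carbachol (200 nM, EC80) in stimulation buffer with LiCl; incubate 30 min; add labelled IP1 tracer and anti-IP1 antibody in lysis buffer; read HTRF after 10 min.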

The target in test [12] is Pyruvate kinase (Leishmania mexicana) (UniProt Q27686). In words: qHTS Validation Assay for Inhibitors of Leishmania Mexicana Pyruvate Kinase (AID 945; active means well fitted curve in the direction sought with a large enough effect; an effect the other way counts as inactive or inconclusive;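 further: 0% = DMSO only neutral control wells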). Put shortly:
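Mutant LmPYK (E451W), 0.2 nM, plus 0.5 mM PEP and 0.1 mM ADP in 50 mM imidazole pH 7.2 containing 0.01% Tween 20 and 0.05% BSA. Incubated 1 h at room temperature; luminescence via PKLight, normalized to DMSO.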

In test [13] the target is Pyruvate kinase PKM (Homo sapiens) (UniProt P14618). In words: qHTS Assay for Activators of Human Muscle Pyruvate Kinase (AID 954; active means well fitted curve in the direction sought with a large enough effect, not every such curve was filed as active;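 further: 0% = uninhibited enzyme and -100% = no enzyme or full thiadiazolimine inhibition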). The method in brief:
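Human PKM2 activity is measured as ATP generation, detected by luciferase-coupled luminescence. The enzyme (0.1 nM) acts on 0.5 mM PEP and 0.1 mM ADP for 1 h at ambient temperature; data are normalized to uninhibited and full-inhibition wells.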

Test [14] addresses Alpha-galactosidase A (Homo sapiens) (UniProt P06280). In words: Counterscreen for Glucocerebrosidase Inhibitors: qHTS Assay for Human alpha-Galactosidase at pH 4.5 (AID 992; active means well fitted curve in the direction sought with a large enough effect; an effect the other way counts as inactive or inconclusive; further: 0% is about no effect). Put shortly:
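Quantitative HTS: compounds tested from 0.7 nM up to 77 uM against 2 nM enzyme with 80 uM 4-MU alpha-D-galactopyranoside. The 20 min room-temperature reaction is stopped with 1M NaOH/1M glycine, pH 10.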

The target in test [15] is alpha-glucosidase (Oryza sativa, rice) (UniProt Q653V4). In words: Counterscreen for Glucocerebrosidase Inhibitors: qHTS Assay for Rice alpha-Glucosidase at pH 5.0 (AID 997; active means well fitted curve in the direction sought with a large enough effect; an effect the other way counts as inactive or inconclusive;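 further: 0% = full activity with enzyme and -100% = basal without enzyme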). Put shortly: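 Rice alpha-glucosidase (4 nM final) with 400 uM 4-methylumbelliferyl-alpha-D-glucopyranoside in citrate buffer pH 5.0, 20 min at room temperature, stopped at pH 10; fluorescence 365/440 nm, compounds 0.7 nM–77 uM, AC50 from Hill fits.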
A general note: Counterscreens check selectivity or assay interference.

Test [16] deals with Mitogen-activated protein kinase 10 (Mus musculus) (UniProt Q61831). In words: JNK3 AlphaScreen Assay (AID 530). Put shortly: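 qHTS format: compounds tested as titrations against IL-1beta/TNF-alpha-activated HepG2 lysate JNK3 with biotin-GST-cJun substrate and 10 uM ATP at room temperature. Loss of anti-phospho-cJun AlphaScreen signal indicates inhibition.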
(In general: Alpha assays give light when donor and acceptor beads are brought close together.)

Test [17] concerns the target 3',5'-cyclic-AMP phosphodiesterase 4B (Homo sapiens) (UniProt Q07343). In words: qHTS Assay for Inhibitors of PDE-IV (AID 607; active means well fitted activation curve with a large enough effect in the main read-out, with a control signal flat, not every such curve was filed as active; further: % of control where 0% means no effect). The method in brief: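 Cell-based read-out of cAMP via a modified cyclic nucleotide-gated channel and membrane potential dye (535/590 nm) in HEK293 cells expressing PDE4 endogenously. Compounds tested up to 22.9 uM final; 100 uM RO 20-1724 reference.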

For test [18], the target named is Cytochrome P450 2C19 (Homo sapiens) (UniProt P33261). In words: qHTS Assay for Inhibitors and Substrates of Cytochrome P450 2C19 (AID 899; active means well fitted curve in the direction sought with a large enough effect; an effect the other way counts as inactive or inconclusive; further: nearly all actives have a fitted effect of over 60% in size; further: potency means the concentration at half of the fitted maximal effect). The method in brief: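 Signal comes from luciferase acting on luciferin released by CYP2C19-mediated hydroxylation of Luciferin-H EGE, 10uM (KM). Assay mix: 5nM enzyme, 50mM KPO4; 60 min at 37C with NADPH regeneration. Data normalized against 57uM ketoconazole.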
Chain of Cytochrome P450 2C19 (Homo sapiens) (P33261 whole entry, looked up): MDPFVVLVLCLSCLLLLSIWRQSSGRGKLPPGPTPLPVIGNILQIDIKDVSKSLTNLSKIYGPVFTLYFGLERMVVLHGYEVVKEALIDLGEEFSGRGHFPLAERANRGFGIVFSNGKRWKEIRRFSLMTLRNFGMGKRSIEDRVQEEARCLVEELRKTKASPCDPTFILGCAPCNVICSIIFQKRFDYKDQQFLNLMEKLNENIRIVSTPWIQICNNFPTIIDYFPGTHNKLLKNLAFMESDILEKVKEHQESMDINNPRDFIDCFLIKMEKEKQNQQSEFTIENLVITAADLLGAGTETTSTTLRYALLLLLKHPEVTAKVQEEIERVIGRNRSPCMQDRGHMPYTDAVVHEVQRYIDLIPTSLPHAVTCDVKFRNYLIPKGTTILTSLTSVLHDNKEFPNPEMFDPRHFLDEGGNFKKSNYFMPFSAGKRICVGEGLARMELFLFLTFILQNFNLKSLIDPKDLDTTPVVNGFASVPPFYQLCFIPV

Chain of Cytochrome P450 2D6 (Homo sapiens) (P10635 whole entry, looked up): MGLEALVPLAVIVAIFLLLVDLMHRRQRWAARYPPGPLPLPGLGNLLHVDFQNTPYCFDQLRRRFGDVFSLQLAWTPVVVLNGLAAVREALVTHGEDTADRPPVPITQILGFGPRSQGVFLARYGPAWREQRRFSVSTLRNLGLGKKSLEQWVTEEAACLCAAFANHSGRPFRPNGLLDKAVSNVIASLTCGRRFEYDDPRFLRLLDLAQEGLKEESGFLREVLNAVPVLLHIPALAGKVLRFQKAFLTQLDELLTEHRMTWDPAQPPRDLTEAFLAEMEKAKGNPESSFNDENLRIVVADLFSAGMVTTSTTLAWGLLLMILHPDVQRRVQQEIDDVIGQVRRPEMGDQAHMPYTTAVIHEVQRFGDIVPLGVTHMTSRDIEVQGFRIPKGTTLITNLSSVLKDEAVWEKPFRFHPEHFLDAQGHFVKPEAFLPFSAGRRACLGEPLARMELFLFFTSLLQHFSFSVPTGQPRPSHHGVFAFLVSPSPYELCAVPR
Chain of Cytochrome P450 3A4 (Homo sapiens) (P08684 whole entry, looked up): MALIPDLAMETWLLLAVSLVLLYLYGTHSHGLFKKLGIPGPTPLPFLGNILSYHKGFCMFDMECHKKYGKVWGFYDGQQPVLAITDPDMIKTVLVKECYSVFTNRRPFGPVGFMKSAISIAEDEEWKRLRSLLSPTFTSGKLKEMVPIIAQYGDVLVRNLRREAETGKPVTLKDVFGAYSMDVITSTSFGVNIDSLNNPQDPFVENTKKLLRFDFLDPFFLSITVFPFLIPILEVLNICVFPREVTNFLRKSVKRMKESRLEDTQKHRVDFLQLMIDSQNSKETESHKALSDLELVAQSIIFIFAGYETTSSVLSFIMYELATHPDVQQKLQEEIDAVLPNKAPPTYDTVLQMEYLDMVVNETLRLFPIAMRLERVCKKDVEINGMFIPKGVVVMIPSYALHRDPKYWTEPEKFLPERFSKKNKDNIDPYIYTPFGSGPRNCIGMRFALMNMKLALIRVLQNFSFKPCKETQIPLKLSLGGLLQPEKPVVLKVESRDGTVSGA
Chain of Cytochrome P450 1A2 (Homo sapiens) (P05177 whole entry, looked up): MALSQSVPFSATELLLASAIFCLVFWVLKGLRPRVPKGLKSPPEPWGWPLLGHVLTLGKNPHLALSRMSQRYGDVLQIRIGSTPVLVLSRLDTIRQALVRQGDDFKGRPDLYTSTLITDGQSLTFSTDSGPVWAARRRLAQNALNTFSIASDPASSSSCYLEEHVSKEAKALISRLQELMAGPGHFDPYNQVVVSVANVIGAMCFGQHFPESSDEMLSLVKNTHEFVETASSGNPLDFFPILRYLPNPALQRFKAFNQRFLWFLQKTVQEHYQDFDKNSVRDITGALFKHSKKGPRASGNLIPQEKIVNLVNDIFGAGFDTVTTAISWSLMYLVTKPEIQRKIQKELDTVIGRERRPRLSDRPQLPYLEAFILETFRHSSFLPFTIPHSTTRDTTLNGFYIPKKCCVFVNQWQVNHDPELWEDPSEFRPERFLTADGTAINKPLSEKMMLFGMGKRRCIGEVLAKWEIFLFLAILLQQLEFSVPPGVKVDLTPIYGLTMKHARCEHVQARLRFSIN
Chain of Glucocorticoid receptor (Homo sapiens) (P04150 whole entry, looked up): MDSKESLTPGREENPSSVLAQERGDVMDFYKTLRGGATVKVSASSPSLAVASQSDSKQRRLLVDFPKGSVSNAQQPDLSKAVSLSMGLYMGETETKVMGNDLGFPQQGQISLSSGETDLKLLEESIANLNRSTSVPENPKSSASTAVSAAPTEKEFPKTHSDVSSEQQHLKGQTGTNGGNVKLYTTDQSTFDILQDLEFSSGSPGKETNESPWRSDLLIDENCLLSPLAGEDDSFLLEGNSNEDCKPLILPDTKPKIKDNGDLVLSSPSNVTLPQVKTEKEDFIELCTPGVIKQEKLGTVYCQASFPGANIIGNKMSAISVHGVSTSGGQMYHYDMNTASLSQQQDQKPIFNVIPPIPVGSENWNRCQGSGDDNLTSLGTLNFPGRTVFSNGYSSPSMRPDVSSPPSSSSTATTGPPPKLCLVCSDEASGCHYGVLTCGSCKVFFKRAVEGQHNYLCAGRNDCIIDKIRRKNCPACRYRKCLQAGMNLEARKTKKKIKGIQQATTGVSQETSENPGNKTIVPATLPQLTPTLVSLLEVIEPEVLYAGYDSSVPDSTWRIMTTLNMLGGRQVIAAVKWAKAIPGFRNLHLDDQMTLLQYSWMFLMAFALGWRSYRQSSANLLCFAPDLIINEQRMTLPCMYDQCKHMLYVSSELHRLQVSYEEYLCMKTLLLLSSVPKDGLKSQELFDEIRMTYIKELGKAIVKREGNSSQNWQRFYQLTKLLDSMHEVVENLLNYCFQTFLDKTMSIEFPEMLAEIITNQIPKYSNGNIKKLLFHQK
Chain of 3',5'-cyclic-AMP phosphodiesterase 4B (Homo sapiens) (Q07343 whole entry, looked up): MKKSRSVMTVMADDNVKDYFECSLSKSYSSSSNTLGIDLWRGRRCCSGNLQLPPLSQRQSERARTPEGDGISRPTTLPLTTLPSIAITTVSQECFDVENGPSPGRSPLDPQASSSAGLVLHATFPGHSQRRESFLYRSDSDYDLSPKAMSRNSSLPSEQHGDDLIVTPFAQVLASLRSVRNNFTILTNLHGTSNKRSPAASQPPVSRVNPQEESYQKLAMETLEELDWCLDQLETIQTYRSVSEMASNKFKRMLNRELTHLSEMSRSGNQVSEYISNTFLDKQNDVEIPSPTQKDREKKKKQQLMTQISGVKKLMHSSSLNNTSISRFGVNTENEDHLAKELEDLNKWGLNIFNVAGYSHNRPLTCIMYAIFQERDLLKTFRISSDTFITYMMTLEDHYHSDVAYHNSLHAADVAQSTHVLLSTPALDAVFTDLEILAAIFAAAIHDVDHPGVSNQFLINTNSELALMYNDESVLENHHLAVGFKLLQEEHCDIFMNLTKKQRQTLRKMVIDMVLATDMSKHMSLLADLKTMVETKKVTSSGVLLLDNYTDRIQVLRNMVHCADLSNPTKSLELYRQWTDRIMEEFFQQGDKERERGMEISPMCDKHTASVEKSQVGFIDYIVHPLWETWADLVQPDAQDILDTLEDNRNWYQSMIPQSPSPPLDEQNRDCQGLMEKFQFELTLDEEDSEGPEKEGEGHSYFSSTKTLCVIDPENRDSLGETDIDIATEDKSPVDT
Chain of Muscarinic acetylcholine receptor M1 (Rattus norvegicus) (P08482 whole entry, looked up): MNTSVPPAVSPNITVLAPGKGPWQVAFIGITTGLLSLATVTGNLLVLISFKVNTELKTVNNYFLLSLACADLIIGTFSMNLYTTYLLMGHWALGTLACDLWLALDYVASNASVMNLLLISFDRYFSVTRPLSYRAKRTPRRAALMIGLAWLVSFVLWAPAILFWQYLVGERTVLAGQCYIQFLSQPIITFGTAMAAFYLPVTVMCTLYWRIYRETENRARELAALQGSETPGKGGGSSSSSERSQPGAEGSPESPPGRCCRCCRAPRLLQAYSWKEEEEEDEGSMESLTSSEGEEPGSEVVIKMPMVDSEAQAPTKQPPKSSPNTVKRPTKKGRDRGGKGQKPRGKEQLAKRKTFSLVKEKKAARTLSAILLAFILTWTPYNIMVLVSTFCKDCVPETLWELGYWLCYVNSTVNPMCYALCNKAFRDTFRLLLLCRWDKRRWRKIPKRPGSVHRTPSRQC
Chain of Guanine nucleotide-binding protein G(i) subunit alpha-1 (Homo sapiens) (P63096 whole entry, looked up): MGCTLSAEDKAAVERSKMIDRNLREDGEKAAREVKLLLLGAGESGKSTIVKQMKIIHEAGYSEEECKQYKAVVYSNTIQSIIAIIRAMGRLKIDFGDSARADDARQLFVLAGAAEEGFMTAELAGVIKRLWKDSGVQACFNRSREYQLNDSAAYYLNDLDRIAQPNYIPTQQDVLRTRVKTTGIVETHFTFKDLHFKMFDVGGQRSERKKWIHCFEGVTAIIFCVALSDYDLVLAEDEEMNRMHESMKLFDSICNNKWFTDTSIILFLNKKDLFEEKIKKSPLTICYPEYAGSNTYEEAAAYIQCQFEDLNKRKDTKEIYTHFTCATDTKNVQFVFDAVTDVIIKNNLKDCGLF
Chain of Pyruvate kinase PKM (Homo sapiens) (P14618 whole entry, looked up): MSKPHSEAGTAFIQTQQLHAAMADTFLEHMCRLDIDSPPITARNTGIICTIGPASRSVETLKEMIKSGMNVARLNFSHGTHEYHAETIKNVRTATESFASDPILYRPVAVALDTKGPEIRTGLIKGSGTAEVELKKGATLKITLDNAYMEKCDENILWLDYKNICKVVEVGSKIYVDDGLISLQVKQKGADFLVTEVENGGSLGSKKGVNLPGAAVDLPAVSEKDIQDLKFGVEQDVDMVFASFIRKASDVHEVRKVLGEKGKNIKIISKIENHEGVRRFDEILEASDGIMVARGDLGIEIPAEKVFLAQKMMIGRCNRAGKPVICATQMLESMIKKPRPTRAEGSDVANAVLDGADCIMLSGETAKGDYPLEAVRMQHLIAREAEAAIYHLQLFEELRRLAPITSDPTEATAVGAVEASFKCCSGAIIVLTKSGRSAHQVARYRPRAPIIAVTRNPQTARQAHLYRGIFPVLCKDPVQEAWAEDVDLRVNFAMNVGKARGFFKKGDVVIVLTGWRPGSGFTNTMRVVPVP

With `C=C[C@@]1(C)CC(=O)[C@@]2(O)[C@@]3(C)[C@H](O)CCC(C)(C)[C@@H]3[C@H](O)[C@H](OC(C)=O)[C@]2(C)O1`, the figures for the activity change, negative = inhibition in test [1] and in test [3] were -15.8% [at 38 µM] and 5.97% [at 38 µM], respectively. The Potency result in test [2], in [8], in test [9], in test [11] and in [15] was “inactive” in each case. Further, the activity, negative = inhibition in [4] was 9.83% [at 38 µM]. Besides, the Potency in [5] and in test [6] was above 46 µM each time. For the same molecule, the outcome in [7], in test [10], in test [12], in [13] and in test [14] was inactive.
`Nc1ncnc2c1ncn2[C@@H]1O[C@@H](C(=O)NC2CC2)[C@H](O)[C@@H]1O`: the activity change, negative = inhibition in test [1] was -9.63% [at 38 µM]; in test [3] it was -15.3% [at 38 µM]. The Potency entry in test [2], in test [16], in [8], in test [11] and in [15] was “inactive” throughout. For the same molecule, the activity, negative = inhibition in test [4] was -7% [at 38 µM]. The Potency in [5] and in test [6] was above 46 µM each time. Besides, the outcome in test [7], in test [10], in test [12], in test [13] and in test [14] was inactive.
Turning to `C[N+]1(CCC(=O)c2ccco2)CC2CCC(CC2)C1` (configuration not stated), the activity change, negative = inhibition in test [1] is 6.86%; in test [3], 7.5%. Also, the Potency result in test [2], in test [16], in test [17] and in test [9] was “inactive” throughout. Moreover, the activity, negative = inhibition in [4] is 1.18%. Also, the Potency in [5] was above 46 µM; in test [6], above 9.22 µM.
In the case of `CN(CCc1ccccn1)c1ccc2c(c1)Cc1ccccc1-2`, the activity change, negative = inhibition in test [1] was -10.1%; in test [3], -13.8%. Further, the Potency in test [2] was 0.631 µM (active); in test [5], above 46 µM; in [6], above 9.22 µM; in test [9], 3.16 µM (active); in test [18], 0.794 µM (active). Besides, the activity, negative = inhibition in test [4] is 7.42%. Moreover, the Potency result in test [16], in [17] and in test [8] was “inactive” throughout.
As to `COc1cc(OC)cc([C@H](CNc2ncnc3c2ncn3[C@@H]2O[C@@H](CO)[C@H](O)[C@@H]2O)c2ccccc2C)c1`, the activity change, negative = inhibition is -6.78% [at 38 µM] in test [1] and 19.3% [at 38 µM] in [3]. Besides, the Potency entry in test [2], in test [16], in [17] and in test [18] was “inactive” each time. Moreover, the activity, negative = inhibition in test [4] is 3.32% [at 38 µM]. In addition, the Potency in test [5] and in test [6] was above 46 µM each time.
With `C=C1CC[C@H](O)C/C1=C/C=C1\CCC[C@]2(C)[C@H]1CC[C@H]2[C@@H](C)CCCC(C)C`, the activity change, negative = inhibition in test [1] is -6.4% [at 17.2 µM]; in test [3], 8.22% [at 17.2 µM]. For the same molecule, the Potency result in test [2], in [16] and in test [17] was “inactive” throughout. Moreover, the activity, negative = inhibition in test [4] was -9.36% [at 17.2 µM]. Moreover, the Potency in test [5] and in [6] was above 20.6 µM throughout.
`CC[C@H](C)C(=O)O[C@@H]1CCC=C2C=C[C@H](C)[C@@H](CC[C@H]3C[C@@H](O)CC(=O)O3)[C@H]21`: the results for the activity change, negative = inhibition in [1] and in test [3] were -28.7% [at 38 µM] and 6.96% [at 38 µM], respectively. Moreover, the Potency entry in test [2], in [16], in [17], in test [9] and in test [18] was “inactive” each time. The activity, negative = inhibition in test [4] is 10.1% [at 38 µM]. Moreover, the Potency in [5] and in [6] was above 46 µM throughout.

The record behind these values is PubChem BioAssay (NCATS).
